PI5P4K alpha inh: PI5P4K alpha (human) kinase inhibition | 330,000 compounds, 1.2% hits | P48426 | AID 652105 | PI5P4Kalpha enzyme, ADP-Glo luminescence, 60 min; stronger effect = lower value | max response, %; active = max response of -50% or lower; inconclusive = between -30% and -50%; inactive = -30% or higher; also: value at the top dose of about 77 µM
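ADP-Glo luminescence end-point after a 60 min room-temperature kinase reaction. PI5P4Kalpha and substrate in HEPES pH 7.4 buffer with EGTA, 0.1% CHAPS and 5% DMSO; ATP at 5 microM final.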
HP1b chromo inh: inhibitors of HP1-beta chromodomain binding to methylated histone tails. Potency, µM (top dose mostly 114 µM), hits mostly inhibitors. 390,000 compounds, 0.56% hits. P83916. AlphaScreen HP1-beta / biotin-H3K9me3 peptide binding. AID 540317; also: nearly all actives have a fitted effect of over 70% in size
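Compound inhibition of the preformed complex between 50 nM HP1-beta and 50 nM biotinylated H3K9me3 peptide was read by AlphaScreen. Buffer was PBS pH 7.4 with 0.01% Tween-20. Incubations ran 30 min at room temperature, with 10 ug/mL donor/acceptor beads.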
G9a block: inhibitors of human histone lysine methyltransferase G9a | Q96KQ7 | Potency, µM (top dose mostly 102 µM), most hits filed as inhibitors | G9a H3K9 monomethylation, AlphaScreen, 2 h | 350,000 compounds, 8.8% hits; also: nearly all actives have a fitted effect of over 75% in size
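Compounds were preincubated with 20 nM G9a for 15 min, after which biotinylated H3K9 peptide (500 nM) and SAM (20 uM) started a 2 h room-temperature reaction. Monomethylated product was quantified by antibody-based AlphaScreen chemiluminescence.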
JMJD2A Tudor: inhibitors of human JMJD2A Tudor domain; O75164; AlphaScreen JMJD2A-Tudor / H3K4me3 peptide binding; Potency, µM (top dose mostly 114 µM), actives largely listed as inhibitors; 390,000 compounds, 4.4% hits; also: nearly all actives have a fitted effect of over 50% in size
PLK1 PBD inh: blocks phosphopeptide binding to human PLK1 polo-box domain; P53350; Plk1 PBD binding of FITC phosphopeptide, fluorescence polarization; Potency, µM, most hits filed as inhibitors; 360,000 compounds, 2.8% hits; also: series mostly up to about 57 µM; nearly all actives have a fitted effect of over 65% in size
Target sequence (P53350 whole entry, looked up, the tested form may be a part): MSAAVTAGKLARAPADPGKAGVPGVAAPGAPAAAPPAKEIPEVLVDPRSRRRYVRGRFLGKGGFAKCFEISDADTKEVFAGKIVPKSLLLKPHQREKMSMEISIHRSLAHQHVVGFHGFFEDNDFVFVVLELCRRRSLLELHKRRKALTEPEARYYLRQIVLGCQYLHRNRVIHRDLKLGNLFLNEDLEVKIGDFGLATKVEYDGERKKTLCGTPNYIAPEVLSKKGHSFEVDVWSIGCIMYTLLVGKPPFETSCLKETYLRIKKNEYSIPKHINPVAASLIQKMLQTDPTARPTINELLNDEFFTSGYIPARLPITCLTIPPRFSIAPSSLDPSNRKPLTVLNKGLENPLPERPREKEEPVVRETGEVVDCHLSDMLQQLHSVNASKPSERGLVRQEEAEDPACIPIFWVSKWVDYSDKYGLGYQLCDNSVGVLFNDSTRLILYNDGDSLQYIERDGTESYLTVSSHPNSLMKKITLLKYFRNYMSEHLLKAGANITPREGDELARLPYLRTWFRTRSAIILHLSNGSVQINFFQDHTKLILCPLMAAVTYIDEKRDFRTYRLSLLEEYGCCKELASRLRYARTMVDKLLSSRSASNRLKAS
BAZ2B block: inhibitors of human BAZ2B bromodomain | Q9UIF8 | AlphaScreen BAZ2B-H3K14Ac peptide displacement | Potency, µM (series often up to 114 µM), usual class: inhibitors | 360,000 compounds, 4.4% hits | AID 504333; also: nearly all actives have a fitted effect of over 60% in size
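AlphaScreen luminescence quantifies BAZ2B engagement of H3K14Ac peptide; the protein and biotinylated peptide are both at 50 nM final, buffer PBS pH 7.4 with 0.01% Tween-20, all steps at room temperature.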
Numbers stand for hits; [ ] = another dose, or the depositor's remark. The list is not random: actives were taken first. Their share in the collection is about 12%. Unless noted, calls follow the shape of the dose curve; as a rule, active = well fitted curve in the direction sought with a large enough effect; inconclusive = small, poorly fitted or top-dose-only effect, or another doubt; inactive = no such curve, though single readings can be large; an effect the other way counts as inactive or inconclusive.

How did Cc1ccc(CN2C(=O)N/C(=C\c3ccc(N4CCOCC4)cc3)C2=O)cc1 do in these assays?
PI5P4K alpha inh: inactive; HP1b chromo inh: inactive; G9a block: inactive; JMJD2A Tudor: inactive; PLK1 PBD inh: inactive; BAZ2B block: inactive

What do the screens show for `COc1ccccc1OC1=NS(=O)(=O)c2ccccc21`?
PI5P4K alpha inh: inactive; HP1b chromo inh: inactive; G9a block: 44.7µM; JMJD2A Tudor: inactive[11.4 µM]; PLK1 PBD inh: inconclusive; BAZ2B block: inconclusive

Results for CC(Sc1cccc[n+]1[O-])C(=O)NC1CCCCC1C (stereo not drawn) ?
PI5P4K alpha inh: inactive; HP1b chromo inh: inactive; JMJD2A Tudor: inactive; PLK1 PBD inh: 23.8µM

Results for CCOC(=O)C1=C(C)OC(N)=C(C#N)C1c1cc2cc(C)ccc2nc1N1CCCCC1 (stereo not drawn) ?
PI5P4K alpha inh: inactive; HP1b chromo inh: inactive; G9a block: 10µM; JMJD2A Tudor: inactive; PLK1 PBD inh: inconclusive; BAZ2B block: inactive

Results for CCOC(=O)c1c[nH]c2c(Cl)c(Cl)ccc2c1=O ?
PI5P4K alpha inh: inactive; HP1b chromo inh: inconclusive; G9a block: inactive; JMJD2A Tudor: inconclusive; PLK1 PBD inh: 27µM; BAZ2B block: inactive

What do the screens show for `CN(C)C(CNC(=O)c1ccc(C2SCCS2)cc1)c1ccccc1` (stereo not drawn)?
PI5P4K alpha inh: inactive; HP1b chromo inh: inactive; G9a block: 50.1µM; JMJD2A Tudor: inconclusive; PLK1 PBD inh: inactive; BAZ2B block: inactive

How did CC1(C)CC(NC(=O)c2ccc(Cl)c(Cl)c2)CC(C)(C)N1 do in these assays?
PI5P4K alpha inh: inactive; HP1b chromo inh: inactive; JMJD2A Tudor: inactive; PLK1 PBD inh: inactive; BAZ2B block: inactive

Results for O=C(O)/C(CC(=O)c1ccc(Cl)cc1)=N/Nc1ccc([N+](=O)[O-])cc1[N+](=O)[O-] ?
PI5P4K alpha inh: -53; HP1b chromo inh: inactive; G9a block: inactive[2.33 µM]; JMJD2A Tudor: 40µM; PLK1 PBD inh: 24µM; BAZ2B block: 40µM

How did Cc1[nH]c2ccc(F)cc2c1CCN1C(=O)OC(C)(C)C1(C)O (stereo not drawn) do in these assays?
PI5P4K alpha inh: inactive; HP1b chromo inh: inactive; G9a block: inactive[12.7 µM]; JMJD2A Tudor: inactive; PLK1 PBD inh: inactive; BAZ2B block: inactive

What do the screens show for `O=C(CSc1nc(NS(=O)(=O)c2ccccc2)cc(=O)[nH]1)Nc1cccc(C(F)(F)F)c1`?
PI5P4K alpha inh: inactive; HP1b chromo inh: inactive; G9a block: inconclusive; JMJD2A Tudor: inactive; PLK1 PBD inh: inactive; BAZ2B block: inconclusive

Results for CC(=O)N1CC=C2C(C#N)=C(N)C(C#N)(C#N)[C@H](c3ccoc3)[C@H]2C1 ?
HP1b chromo inh: inactive; G9a block: inconclusive; JMJD2A Tudor: inactive; PLK1 PBD inh: inactive; BAZ2B block: inactive

How did Cc1ccc(S(=O)(=O)N(C)CCCN(C)c2nc(-c3cccs3)nc3ccccc23)cc1 do in these assays?
HP1b chromo inh: inactive; JMJD2A Tudor: inactive

How did CCC(=O)Nc1ccc2c(c1)nc1n2CCSC1 do in these assays?
HP1b chromo inh: inactive; G9a block: inconclusive; JMJD2A Tudor: inactive; PLK1 PBD inh: inactive; BAZ2B block: inactive

Results for COc1ccc(NCc2ccc([N+](=O)[O-])s2)cc1 ?
PI5P4K alpha inh: inactive; HP1b chromo inh: inconclusive; G9a block: 7.9µM; JMJD2A Tudor: 56µM; PLK1 PBD inh: inactive; BAZ2B block: 50µM

How did Cc1ccc(CN2CCN(c3ncccn3)CC2)o1 do in these assays?
HP1b chromo inh: inactive; G9a block: inconclusive; JMJD2A Tudor: inactive; PLK1 PBD inh: inactive; BAZ2B block: inactive

What do the screens show for `COc1cc2c(cc1NS(=O)(=O)c1cccc(C#N)c1)n(C)c(=O)n2C`?
HP1b chromo inh: inactive; G9a block: 10µM; JMJD2A Tudor: inactive; BAZ2B block: 79.4µM

How did CCOC(=O)c1sc(NC(=O)C2CCCCC2)nc1C do in these assays?
PI5P4K alpha inh: inactive; HP1b chromo inh: inactive; JMJD2A Tudor: inactive; PLK1 PBD inh: inactive

What do the screens show for `CC1(C(=O)Nc2ccccc2)CCN1C(=O)CCc1ccc(Cl)cc1Cl` (stereo not drawn)?
PI5P4K alpha inh: inactive; PLK1 PBD inh: inactive

Results for CCCCCCCCN1C(=O)[C@H](CC(=O)NCCc2ccccc2OC)C[C@@]2(C(=O)OCC)CCCC=C12 ?
PI5P4K alpha inh: inactive; PLK1 PBD inh: inactive

Results for CCOc1cc(/C=N/Nc2cccc(C(=O)O)c2)ccc1OCC(=O)N1CCCCC1 ?
PI5P4K alpha inh: inactive; HP1b chromo inh: inactive; G9a block: 32µM; JMJD2A Tudor: inactive; PLK1 PBD inh: inconclusive; BAZ2B block: inconclusive

How did CCCCCn1c(=S)[nH]c2ncccc2c1=O do in these assays?
PI5P4K alpha inh: inactive; HP1b chromo inh: inactive; G9a block: inactive[2.33 µM]; JMJD2A Tudor: inactive; PLK1 PBD inh: inactive; BAZ2B block: inactive

Results for O=C(COc1ccc(F)cc1)Nc1ccc(Cl)c(-c2nc3ccccc3[nH]2)c1 ?
HP1b chromo inh: inactive; G9a block: inactive; JMJD2A Tudor: inactive; BAZ2B block: inactive

Results for COc1cc(-c2ccc(Nc3ccccc3C(=O)O)c(OC)c2)ccc1Nc1ccccc1C(=O)O ?
PI5P4K alpha inh: -89; HP1b chromo inh: 35µM; G9a block: 0.79µM; JMJD2A Tudor: inconclusive; PLK1 PBD inh: 17µM; BAZ2B block: 5.6µM

How did COc1cccc(C(=O)Nc2ccc(NC(=O)C3CC3)nc2)c1 do in these assays?
PI5P4K alpha inh: inactive; HP1b chromo inh: inactive; G9a block: 40µM; JMJD2A Tudor: inactive; PLK1 PBD inh: inactive; BAZ2B block: inactive

Results for CCOC(=O)c1c(NC(=O)/C=C/C(=O)O)sc(C)c1-c1ccc(C(C)(C)C)cc1 ?
PI5P4K alpha inh: inactive; HP1b chromo inh: inactive; G9a block: inconclusive; JMJD2A Tudor: inconclusive; PLK1 PBD inh: 21µM; BAZ2B block: inconclusive

How did Cc1ccc2cc3cc(C(=O)NCCCN4CCc5ccccc5C4)oc3nc2c1 do in these assays?
PI5P4K alpha inh: inactive; HP1b chromo inh: inactive; G9a block: inconclusive; JMJD2A Tudor: inactive[11.4 µM]; PLK1 PBD inh: inactive; BAZ2B block: inactive

What do the screens show for `O=C(Nc1ccc2c(c1)OCCO2)NC1(C(F)(F)F)Oc2ccccc2O1`?
PI5P4K alpha inh: inactive; HP1b chromo inh: inactive; G9a block: 2µM; JMJD2A Tudor: inconclusive; PLK1 PBD inh: inactive; BAZ2B block: inactive

Results for COc1ccc(-c2c[n+]3c(n2-c2ccccc2)CCCCC3)cc1 ?
PI5P4K alpha inh: inactive; HP1b chromo inh: inactive; G9a block: inactive; JMJD2A Tudor: inactive; PLK1 PBD inh: 30µM; BAZ2B block: inactive

Results for Cc1ccc(OCC(=O)N(Cc2cccs2)C2CCS(=O)(=O)C2)cc1 (stereo not drawn) ?
PI5P4K alpha inh: inactive; HP1b chromo inh: inactive; G9a block: inactive; JMJD2A Tudor: inactive; PLK1 PBD inh: inactive; BAZ2B block: inactive

Results for Cc1sc(NC(=O)COc2ccccc2)c(C#N)c1C ?
PI5P4K alpha inh: inactive; HP1b chromo inh: inconclusive; G9a block: 10µM; JMJD2A Tudor: inactive; PLK1 PBD inh: 7.52µM; BAZ2B block: inactive

How did Cc1cccc(N(C)c2nc3ccc(C)cc3n3cnnc23)c1 do in these assays?
HP1b chromo inh: inactive; G9a block: inactive; JMJD2A Tudor: inactive; BAZ2B block: inactive

Results for Oc1ccc(C(=S)N2CCCCCC2)cc1 ?
PI5P4K alpha inh: inactive; HP1b chromo inh: inactive; G9a block: 32µM; JMJD2A Tudor: inactive; PLK1 PBD inh: inconclusive; BAZ2B block: inactive
